Source: PubChem BioAssay (The Scripps Research Institute Molecular Screening Center)
Most compounds without a hit are left out; they make up all but 4.1% or so of the library.
LEDGF integ inh: blocks HIV-1 LEDGF/p75-dependent DNA integration; actives 0.64% (n = 370,000); inhibition, % at 3.7 µM; TR-FRET IN-LEDGF/p75 DNA integration, Eu/Cy5;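 active = inhibition above the screen-wide mean plus 3 SD, cut at about 13% in these data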;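 note: signal is the Cy5 over europium emission ratio at 671 and 618 nm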
rCAG binder: binds r(CAG) RNA repeats. r(CAG) RNA repeat, TO-PRO-1 dye displacement fluorescence. inhibition, % at 3 µM. actives 1.3% (n = 370,000);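 active = inhibition above the plate cutoff, the mean of all test compounds on that plate plus 3 SD, cut at about 35% in these data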;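 note: higher means more dye released from RNA so lower well fluorescence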
ABHD5 PLIN5 PPI: ABHD5-PLIN5 protein interaction inhibition | Q00G26+Q8WTS1 | Split G. princeps luciferase complementation, luminescence, 4 h | inhibition, % at 4 µM | actives 0.78% (n = 360,000);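 active = inhibition above the mean inhibition across every tested compound plus 3 SD, cut at about 22% in these data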
UHRF1 binding: UHRF1 methyl-DNA binding inhibition; Q96T88; UHRF1 binding to methylated oligo, TR-FRET; inhibition, % at 4.4 µM; actives 0.75% (n = 370,000); in the data active = inhibition above about 21%;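 note: UHRF1 SRA domain binding a hemimethylated CpG hairpin DNA probe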
Target sequence (Q96T88 whole entry, looked up, the tested form may be a part): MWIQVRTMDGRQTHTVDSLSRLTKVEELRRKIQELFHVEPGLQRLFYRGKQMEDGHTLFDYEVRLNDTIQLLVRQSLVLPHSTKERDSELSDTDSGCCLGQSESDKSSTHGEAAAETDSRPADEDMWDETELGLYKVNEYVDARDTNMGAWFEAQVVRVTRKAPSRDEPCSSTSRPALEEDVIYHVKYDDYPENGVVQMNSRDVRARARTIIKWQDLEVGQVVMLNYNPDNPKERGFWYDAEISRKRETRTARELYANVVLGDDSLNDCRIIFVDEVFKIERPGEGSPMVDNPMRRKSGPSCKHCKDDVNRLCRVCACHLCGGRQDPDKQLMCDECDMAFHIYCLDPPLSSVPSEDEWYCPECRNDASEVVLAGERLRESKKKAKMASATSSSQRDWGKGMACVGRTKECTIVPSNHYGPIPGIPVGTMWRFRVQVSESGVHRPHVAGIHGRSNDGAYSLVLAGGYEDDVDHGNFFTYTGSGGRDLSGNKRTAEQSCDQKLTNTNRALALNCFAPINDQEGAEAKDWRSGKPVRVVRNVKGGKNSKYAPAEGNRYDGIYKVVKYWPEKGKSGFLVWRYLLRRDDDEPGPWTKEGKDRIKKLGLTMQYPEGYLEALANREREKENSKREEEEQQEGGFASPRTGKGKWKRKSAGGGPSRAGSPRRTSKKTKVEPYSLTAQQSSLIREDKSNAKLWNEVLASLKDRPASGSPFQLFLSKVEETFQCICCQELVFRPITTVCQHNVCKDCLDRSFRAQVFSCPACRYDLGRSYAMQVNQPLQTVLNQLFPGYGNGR
PRMT1 FP inh: PRMT1 (human) inhibition, primary screen; Q99873; recombinant PRMT1, activity-based probe fluorescence polarization; inhibition, % at 2.79 µM; actives 1.3% (n = 370,000); AID 652257;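 active = inhibition above about 21% made by adding two undisclosed values, limit read from the data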
MBD2 DNA inh: blocks human MBD2 binding to methylated DNA | Q9UBB5 | TR-FRET, MBD2 binding to methylated oligonucleotide | inhibition, % at 4.4 µM | actives 0.31% (n = 370,000) | AID 686964; in the data active = inhibition above about 13%
rCAG binder conf: r(CAG) RNA repeat binding, confirmation; shares compounds with rCAG binder; TO-PRO-1 dye displacement fluorescence; inhibition, % at 3 µM; actives 70% (n = 4,300);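 active = inhibition above a per-plate cutoff, the mean inhibition of sample wells plus 3 SD, cut at about 35% in these data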;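 note: loss of TO-PRO-1 fluorescence as compound displaces dye from 1x1 AA loop RNA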
DNA CAG counter: counter-screen for rCAG RNA binders: DNA CAG dye complex inhibitors; inhibition, % at 3 µM; d(CAG) DNA oligo TO-PRO-1 dye displacement, fluorescence; shares compounds with rCAG binder; actives 94% (n = 4,300); AID 652068;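 active = inhibition above its plate's cutoff, the mean test-well inhibition plus 3 SD, cut at about 4.8% in these data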;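 note: hits displace the dye from DNA and so lower well fluorescence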
A number is an active result.

How did COc1cc(/C=N/n2nnnc2N)ccc1OC(C)=O do in these assays?
LEDGF integ inh: inactive; rCAG binder: inactive; ABHD5 PLIN5 PPI: inactive; UHRF1 binding: inactive; PRMT1 FP inh: inactive; MBD2 DNA inh: inactive

What do the screens show for `Cc1ccc(Cn2nnc3c2-c2ccccc2S(=O)(=O)N(C)C3)cc1`?
LEDGF integ inh: inactive; rCAG binder: inactive; UHRF1 binding: inactive; PRMT1 FP inh: inactive; MBD2 DNA inh: inactive

Results for CC(C)C[C@H](NC1(C(=O)NC2CCCCC2)CCCCC1)C(=O)NCC(c1ccccc1)c1ccccc1 ?
LEDGF integ inh: inactive; UHRF1 binding: inactive; PRMT1 FP inh: inactive; MBD2 DNA inh: inactive

Results for CC(=O)OCC1OC(n2ccc3ccccc32)C(OC(C)=O)C(OC(C)=O)C1OC(C)=O (configuration not stated) ?
LEDGF integ inh: inactive; rCAG binder: inactive; ABHD5 PLIN5 PPI: inactive; UHRF1 binding: inactive; PRMT1 FP inh: inactive; MBD2 DNA inh: inactive

How did Cc1ccc(-c2cc(C(F)(F)F)c(C#N)c(SCC(=O)O)n2)cc1 do in these assays?
LEDGF integ inh: inactive; rCAG binder: 47.8; ABHD5 PLIN5 PPI: inactive; UHRF1 binding: inactive; PRMT1 FP inh: inactive; MBD2 DNA inh: inactive; rCAG binder conf: inactive; DNA CAG counter: 5.0

Results for COc1cc(/C=C2/C(=O)NN(c3cccc(Cl)c3)C2=O)cc(OC)c1O ?
LEDGF integ inh: inactive; rCAG binder: 49.9; ABHD5 PLIN5 PPI: inactive; UHRF1 binding: inactive; PRMT1 FP inh: 22.4; MBD2 DNA inh: inactive; rCAG binder conf: inactive; DNA CAG counter: 6.8

How did COc1ccc2cc(C(=O)/C=C/c3cc(OC)c(O)c(OC)c3)ccc2c1 do in these assays?
LEDGF integ inh: inactive; rCAG binder: inactive; ABHD5 PLIN5 PPI: inactive; UHRF1 binding: inactive; PRMT1 FP inh: inactive; MBD2 DNA inh: inactive

Results for CC(C)(C)OC(=O)N1CCC(c2cc(=O)n3[nH]cc(C(=O)NC4CCCC4)c3n2)CC1 ?
LEDGF integ inh: inactive; rCAG binder: 55; ABHD5 PLIN5 PPI: inactive; UHRF1 binding: inactive; PRMT1 FP inh: inactive; MBD2 DNA inh: inactive; rCAG binder conf: 48; DNA CAG counter: 13

What do the screens show for `COc1ccc(NC(=O)COC(=O)c2ccccc2SCC(=O)N2CCCC2)cc1`?
LEDGF integ inh: inactive; rCAG binder: inactive; ABHD5 PLIN5 PPI: inactive; UHRF1 binding: inactive; PRMT1 FP inh: inactive; MBD2 DNA inh: inactive

What do the screens show for `O=C(Nc1nccs1)c1cc(-c2ccco2)nc2ccccc12`?
LEDGF integ inh: inactive; rCAG binder: 38; ABHD5 PLIN5 PPI: inactive; UHRF1 binding: inactive; PRMT1 FP inh: inactive; MBD2 DNA inh: inactive; rCAG binder conf: inactive; DNA CAG counter: 17

Results for COc1ccc(C(=S)N2CCNCC2)cc1 ?
LEDGF integ inh: inactive; rCAG binder: inactive; ABHD5 PLIN5 PPI: inactive; UHRF1 binding: inactive; PRMT1 FP inh: inactive; MBD2 DNA inh: inactive

Results for COc1cccc(OC)c1C(=O)NC(=S)Nc1ccc(S(=O)(=O)Nc2nccs2)cc1 ?
LEDGF integ inh: inactive; rCAG binder: 59.3; ABHD5 PLIN5 PPI: inactive; UHRF1 binding: inactive; PRMT1 FP inh: inactive; MBD2 DNA inh: inactive; rCAG binder conf: 40.0; DNA CAG counter: 15.8

What do the screens show for `Cc1cc(C)nc(N2CCN(C(=O)CSc3nc4ccccc4nc3N3CC(C)OC(C)C3)CC2)n1` (configuration not stated)?
LEDGF integ inh: inactive; rCAG binder: inactive; UHRF1 binding: inactive; PRMT1 FP inh: inactive; MBD2 DNA inh: inactive

Results for NS(=O)(=O)c1ccc(N2CCCC2=O)c([N+](=O)[O-])c1 ?
LEDGF integ inh: inactive; rCAG binder: inactive; ABHD5 PLIN5 PPI: inactive; UHRF1 binding: inactive; PRMT1 FP inh: inactive; MBD2 DNA inh: inactive

How did O=C(Cc1ccc(NC(=O)C2CCCN(C(=O)c3ccccc3)C2)cc1)Nc1cccc(C(=O)N2CCCC2)c1 (configuration not stated) do in these assays?
LEDGF integ inh: inactive; rCAG binder: inactive; UHRF1 binding: inactive; PRMT1 FP inh: inactive; MBD2 DNA inh: inactive

How did Cc1ccc(NC(=O)CSc2ncn(-c3ccccc3)n2)cc1C do in these assays?
LEDGF integ inh: inactive; rCAG binder: inactive; ABHD5 PLIN5 PPI: inactive; UHRF1 binding: inactive; PRMT1 FP inh: inactive; MBD2 DNA inh: inactive

Results for Cc1cc(NS(=O)(=O)c2ccc(NC(=O)Cc3ccc(Cl)c(Cl)c3)cc2)no1 ?
LEDGF integ inh: inactive; rCAG binder: 49.5; ABHD5 PLIN5 PPI: inactive; UHRF1 binding: inactive; PRMT1 FP inh: inactive; MBD2 DNA inh: inactive; rCAG binder conf: 35.2; DNA CAG counter: 8.8

Results for O=C(O)c1cccc(NC(=O)c2ccc(COc3ccc(Cl)cc3)cc2)c1 ?
LEDGF integ inh: inactive; rCAG binder: 47; ABHD5 PLIN5 PPI: inactive; UHRF1 binding: inactive; PRMT1 FP inh: inactive; MBD2 DNA inh: inactive; rCAG binder conf: 54; DNA CAG counter: 16

What do the screens show for `O=c1[nH]c2ccccc2nc1-c1c[nH]c2ccccc12`?
LEDGF integ inh: inactive; rCAG binder: 43; ABHD5 PLIN5 PPI: inactive; UHRF1 binding: inactive; PRMT1 FP inh: inactive; MBD2 DNA inh: inactive; rCAG binder conf: inactive; DNA CAG counter: 14

What do the screens show for `COC(=O)C1=C(C)N(Cc2cccc(C(F)(F)F)c2)C(=NCc2ccc(OC)cc2)NC1c1cccc(F)c1` (configuration not stated)?
LEDGF integ inh: inactive; rCAG binder: inactive; UHRF1 binding: inactive; PRMT1 FP inh: inactive; MBD2 DNA inh: inactive

What do the screens show for `CCN(CC)S(=O)(=O)c1ccc(NS(=O)(=O)c2ccc(OC)c([N+](=O)[O-])c2)cc1`?
LEDGF integ inh: inactive; rCAG binder: 42.5; ABHD5 PLIN5 PPI: inactive; UHRF1 binding: inactive; PRMT1 FP inh: inactive; MBD2 DNA inh: inactive; rCAG binder conf: inactive; DNA CAG counter: inactive

What do the screens show for `Cc1cc(-c2csc(NC(=O)c3cc4ccccc4o3)n2)c(C)n1C`?
LEDGF integ inh: 14.4; rCAG binder: 44.2; ABHD5 PLIN5 PPI: inactive; UHRF1 binding: inactive; PRMT1 FP inh: inactive; MBD2 DNA inh: inactive; rCAG binder conf: 52.2; DNA CAG counter: 25.4

Results for O=C(NNC(=O)C1CCC1)c1ccc(Br)cc1 ?
LEDGF integ inh: inactive; rCAG binder: inactive; ABHD5 PLIN5 PPI: inactive; UHRF1 binding: inactive; PRMT1 FP inh: inactive; MBD2 DNA inh: inactive

Results for CC(=O)c1cc(-c2ccccc2)n(CC(=O)NCc2ccccc2Cl)c1C ?
LEDGF integ inh: inactive; rCAG binder: inactive; UHRF1 binding: inactive; PRMT1 FP inh: inactive; MBD2 DNA inh: inactive

Results for CCOc1ccc(C(=O)N[C@H](C(=O)Nc2ccc(S(=O)(=O)Nc3nccs3)cc2)C(C)C)cc1 ?
LEDGF integ inh: inactive; rCAG binder: 47; ABHD5 PLIN5 PPI: inactive; UHRF1 binding: inactive; PRMT1 FP inh: inactive; MBD2 DNA inh: inactive; rCAG binder conf: 46; DNA CAG counter: 15
